In PubChem BioAssay AID504339 (National Center for Advancing Translational Sciences (NCATS), 2011):
Hit rate of the full screen: of about 390,000 compounds, about 17,000 (4.4%) were called active. Roughly 8% stayed inconclusive and do not appear here. The call rests on the fitted dose curve; in most records, active means well fitted inhibition curve with a large enough effect; inconclusive means small, poorly fitted or top-dose-only effect; inactive means no such curve, though single readings can be large or run the other way. Shown is part of a subset that was picked to be rich in actives. Entries that show only a call come without a potency.
Further: nearly all actives have a fitted effect of over 50% in size.
Potency means the concentration at half of the fitted maximal effect.

The compounds below were run against Lysine-specific demethylase 4A (Homo sapiens) (UniProt O75164) (assay: qHTS Assay for Inhibitors of JMJD2A-Tudor Domain). Details: AlphaScreen JMJD2A-Tudor / H3K4me3 peptide binding; series mostly up to 114 µM.
Lysine-specific demethylase 4A (Homo sapiens), sequence (O75164 whole entry, looked up, the tested form may be a part): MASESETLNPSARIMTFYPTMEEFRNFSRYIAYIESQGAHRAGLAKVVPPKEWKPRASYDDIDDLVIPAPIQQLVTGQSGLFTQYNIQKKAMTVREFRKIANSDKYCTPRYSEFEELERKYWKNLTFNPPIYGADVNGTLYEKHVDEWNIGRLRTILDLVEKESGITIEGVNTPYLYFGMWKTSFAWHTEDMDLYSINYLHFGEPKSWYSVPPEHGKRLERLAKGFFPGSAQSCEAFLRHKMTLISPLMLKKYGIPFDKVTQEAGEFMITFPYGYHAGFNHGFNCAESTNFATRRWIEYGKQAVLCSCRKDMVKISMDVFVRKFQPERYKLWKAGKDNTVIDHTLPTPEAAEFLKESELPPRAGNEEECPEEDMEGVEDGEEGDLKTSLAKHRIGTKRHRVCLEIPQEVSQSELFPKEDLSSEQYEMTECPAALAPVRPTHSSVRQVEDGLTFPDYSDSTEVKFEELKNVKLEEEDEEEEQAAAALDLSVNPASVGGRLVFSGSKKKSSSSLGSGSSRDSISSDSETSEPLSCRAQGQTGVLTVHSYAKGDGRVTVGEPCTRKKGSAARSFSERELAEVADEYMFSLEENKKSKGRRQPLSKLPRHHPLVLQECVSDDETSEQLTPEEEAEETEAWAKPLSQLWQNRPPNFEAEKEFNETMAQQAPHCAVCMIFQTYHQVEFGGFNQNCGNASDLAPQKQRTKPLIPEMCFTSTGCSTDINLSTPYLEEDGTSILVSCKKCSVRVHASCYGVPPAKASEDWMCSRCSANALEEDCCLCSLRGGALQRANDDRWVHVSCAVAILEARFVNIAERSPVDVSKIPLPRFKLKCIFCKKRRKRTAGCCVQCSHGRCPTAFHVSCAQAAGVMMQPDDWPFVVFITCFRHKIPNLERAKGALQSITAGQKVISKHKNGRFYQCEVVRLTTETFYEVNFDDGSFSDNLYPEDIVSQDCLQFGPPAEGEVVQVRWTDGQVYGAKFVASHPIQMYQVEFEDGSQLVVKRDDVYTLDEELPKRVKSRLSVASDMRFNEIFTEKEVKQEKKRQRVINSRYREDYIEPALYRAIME
For `CN1CCN(C2(CNC(=O)COc3ccc(C(C)(C)C)cc3)CCCCC2)CC1`, the Potency was “inactive”. For `O=C(CSc1nnnn1C1CCCC1)N1CCCCC1`, the Potency was “inactive”. With `O=C(NCCCn1ccnc1)C(=O)NCC1OCCN1S(=O)(=O)c1cc(F)ccc1F` (stereo not drawn) the Potency was 39.8 µM (active). `COc1cc(NC(=O)Cn2nc(-c3ccc(C)c(C)c3)ccc2=O)cc(OC)c1` was tested, and the Potency was “inactive”. For `Cc1cc(C)c(C2C3=C(Nc4c2c(C)nn4-c2ccccn2)c2ccccc2C3=O)c(C)c1` (stereo not drawn), the Potency was 25.1 µM (active). `Cc1cc(Br)ccc1NC(=O)Cn1cnc2sc(C)c(S(=O)(=O)N3CCN(C)CC3)c2c1=O` was tested, and the Potency was “inactive”. In the case of `Cc1ccc(NC(=S)N(CCCN2CCC(C)CC2)Cc2ccco2)cc1`, the Potency is reported as “inactive”. `Nn1c(SCC(=O)Nc2nccs2)nncc1=O` was tested, and the Potency was 28.2 µM (active). For `CC(=O)c1ccc(NC(=O)CSc2nnc(NC(=O)Nc3ccccc3)s2)cc1`, the Potency was “inactive”. With `CSc1ccc(CNCCN2CCOCC2)cc1` the Potency was “inactive”. With `CCOC(=O)c1ccc(NC(=O)Cn2cc(S(=O)(=O)Cc3ccccc3F)c3ccccc32)cc1` the Potency was “inactive”. `CCOc1ccc(NC(=O)CC2C(=O)N(c3cccc(OC)c3)C(=O)N2C2CCCCC2)cc1` (stereo not drawn) was tested, and the Potency was “inactive”. In the case of `CCC(=O)N1CCc2cc(S(=O)(=O)NC(C(=O)Nc3ccc(C(C)=O)cc3)C(C)C)ccc21` (stereo not drawn), the Potency is reported as “inactive”. For `Cc1ccc(N2CCN(C(=O)c3cccs3)CC2)c(C)c1`, the Potency was “inactive”. `C#CCOCCOCCOCCNc1nc(N2CCN(C(=O)Cn3cc(CCO)nn3)CC2)nc(N2CCN(C(=O)[C@H](CCCCN)n3cc(CCCC)nn3)CC2)n1` was tested, and the Potency was “inactive”. In the case of `Cc1cccc(NC(=O)CSc2ncc(-c3ccccc3)[nH]2)c1C`, the Potency is reported as “inactive”. `Cc1oc2ccc(O)c(CN3CCCCC3)c2c1C(=O)Nc1cccc(C(F)(F)F)c1` was tested, and the Potency was “inactive”. For `Cc1nn(-c2ccc(N3CCCCC3)nn2)c(C)c1CCC(=O)NCc1ccc(F)cc1`, the Potency was “inactive”. `CC(=O)Nc1cc(C(=O)NCc2ccc(F)cc2)ccc1Sc1ccc(F)cc1` was tested, and the Potency was “inactive”. For `O=C(CCS(=O)(=O)c1cc(Br)cc2c1N(C(=O)C1CC1)CC2)Nc1ccc(C(F)(F)F)cc1`, the Potency was “inactive”. For `CCN(CC)S(=O)(=O)c1cccc(-c2n[nH]c(=S)n2/N=C/c2ccc(C(=O)OC)cc2)c1`, the Potency was 10 µM (active). In the case of `Cc1cc(C)c(OCC(=O)N(Cc2cccs2)C2CCS(=O)(=O)C2)c(C)c1` (stereo not drawn), the Potency is reported as “inactive”. `CCCOc1cccc(C(=O)Nc2cccc(NC(=O)c3ccc(C(C)(C)C)cc3)c2)c1` was tested, and the Potency was “inactive”. For `CCNS(=O)(=O)c1ccc(NC(=O)CSc2nc(-c3ccco3)cc(C(F)(F)F)n2)cc1`, the Potency was “inactive”. `Cc1ccc(S(=O)(=O)CC(=O)NC(C)c2ccccc2)cc1` (stereo not drawn) was tested, and the Potency was “inactive”. With `Cc1nn2c(=O)cc(COC(=O)CNC(=O)c3ccc(F)cc3)nc2s1` the Potency was “inactive”. In the case of `O=C(O)c1ccc2c(c1)N(Cc1ccc(F)cc1)C(=O)c1ccccc1S2=O` (stereo not drawn), the Potency is reported as “inactive”. For `COc1ccc(N2CCN(C(=O)CSCc3nc(-c4ccccc4Cl)oc3C)CC2)cc1`, the Potency was 50.1 µM (active).
